# Data from PubChem BioAssay AID1159580 (chemical genetic matrix, 2015).
# Where “and” joins values, the source holds several entries; their conditions need not be identical. Identical values can stand only once. Among all 5,500 compounds or so, about 2,000 (36%) were called active. About 18% were inconclusive and are not listed. Some of the results follow. A number with no mark means an inactive call. Rule as the data show it: active = normalized growth mostly below about 0.91 (no sharp cut-off); inconclusive = no clear call, values can overlap the other calls; inactive = mostly above about 0.92.
# Assay: chemical genetic growth profiling, strain panel (AID 1159580);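 also: tested at 20 µM; growth read once vehicle control cultures reached saturation at 30 °C; 1 = growth at the plate median or of vehicle wells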
# Settings: S. cerevisiae deletion strains, growth OD
compound,measurement,setting,value
CC1(C)C(=O)C=C[C@@]2(C)C1=C(O)C(=O)[C@]1(C)C2CC[C@@]2(C)[C@H](c3ccoc3)C[C@H]3O[C@]321 (stereo not given in full),normalized growth,"locus YAL021C, strain ccr4, stronger effect = lower value",0.995
same,normalized growth,"locus YAL026C, strain drs2, stronger effect = lower value",0.893 (active)
same,normalized growth,"locus YAL030W, strain snc1, stronger effect = lower value",0.96
same,normalized growth,"locus YBL061C, strain skt5, stronger effect = lower value",0.884 (active)
same,normalized growth,"locus YBR009C, strain hhf1, stronger effect = lower value",0.672 (active)
same,normalized growth,"locus YBR021W, strain FUR4, stronger effect = lower value",0.996
same,normalized growth,"locus YBR023C, strain chs3, stronger effect = lower value",0.908 (active)
same,normalized growth,"locus YBR171W, strain sec66, stronger effect = lower value",0.916
same,normalized growth,"locus YBR229C, strain ROT2, stronger effect = lower value",0.923
same,normalized growth,"locus YBR231C, strain swc5, stronger effect = lower value",0.901 (active)
same,normalized growth,"locus YBR279W, strain paf1, stronger effect = lower value",0.908 (active)
same,normalized growth,"locus YCL011C, strain gbp2, stronger effect = lower value",0.827 (active)
same,normalized growth,"locus YCL016C, strain dcc1, stronger effect = lower value",0.901 (active)
same,normalized growth,"locus YCL029C, strain bik1, stronger effect = lower value",0.879 (active)
same,normalized growth,"locus YCL061C, strain MRC1, stronger effect = lower value",0.897 (active)
same,normalized growth,"locus YCL069W, strain vba3, stronger effect = lower value",0.959
same,normalized growth,"locus YCR088W, strain abp1, stronger effect = lower value",0.962
same,normalized growth,"locus YDL005C, strain med2, stronger effect = lower value",0.957
same,normalized growth,"locus YDL035C, strain GPR1, stronger effect = lower value",0.641 (active)
same,normalized growth,"locus YDL040C, strain nat1, stronger effect = lower value",0.957
same,normalized growth,"locus YDL074C, strain BRE1, stronger effect = lower value",0.377 (active)
same,normalized growth,"locus YDL101C, strain DUN1, stronger effect = lower value",0.786 (active)
same,normalized growth,"locus YDL134C, strain PPH21, stronger effect = lower value",0.608 (active)
same,normalized growth,"locus YDL185W, strain tfp1, stronger effect = lower value",0.955
same,normalized growth,"locus YDL192W, strain arf1, stronger effect = lower value",0.743 (active)
same,normalized growth,"locus YDR001C, strain nth1, stronger effect = lower value",0.967
same,normalized growth,"locus YDR069C, strain doa4, stronger effect = lower value",0.99
same,normalized growth,"locus YDR101C, strain arx1, stronger effect = lower value",0.843 (active)
same,normalized growth,"locus YDR137W, strain rgp1, stronger effect = lower value",0.602 (active)
same,normalized growth,"locus YDR159W, strain sac3, stronger effect = lower value",0.549 (active)
same,normalized growth,"locus YDR162C, strain NBP2, stronger effect = lower value",0.226 (active)
same,normalized growth,"locus YDR195W, strain ref2",0.785 (active)
same,normalized growth,"locus YDR297W, strain sur2, stronger effect = lower value",0.869 (active)
same,normalized growth,"locus YDR318W, strain mcm21, stronger effect = lower value",0.762 (active)
same,normalized growth,"locus YDR334W, strain swr1, stronger effect = lower value",0.965
same,normalized growth,"locus YDR335W, strain msn5, stronger effect = lower value",0.969
same,normalized growth,"locus YDR388W, stronger effect = lower value",0.982
same,normalized growth,"locus YDR392W, strain spt3, stronger effect = lower value",0.219 (active)
same,normalized growth,"locus YDR502C, strain sam2, stronger effect = lower value",0.833 (active)
same,normalized growth,"locus YEL003W, strain gim4, stronger effect = lower value",0.851 (active)
same,normalized growth,"locus YEL037C, strain rad23, stronger effect = lower value",0.966
same,normalized growth,"locus YEL061C, strain CIN8 (second series), stronger effect = lower value",0.95
same,normalized growth,"locus YER015W, strain faa2, stronger effect = lower value",0.902 (active)
same,normalized growth,"locus YER016W, strain bim1, stronger effect = lower value",0.934
same,normalized growth,"locus YER110C, stronger effect = lower value",0.978
same,normalized growth,"locus YER111C, strain swi4, stronger effect = lower value",0.925
same,normalized growth,"locus YER155C, strain BEM2 (second series), stronger effect = lower value",0.814 (active)
same,normalized growth,"locus YER155C, strain BEM2, stronger effect = lower value",0.57 (active)
same,normalized growth,"locus YER167W, strain BCK2, stronger effect = lower value",0.768 (active)
same,normalized growth,"locus YFR010W, strain ubp6, stronger effect = lower value",0.95
same,normalized growth,"locus YGL078C, strain dbp3, stronger effect = lower value",0.934
same,normalized growth,"locus YGL086W, strain mad1, stronger effect = lower value",0.767 (active)
same,normalized growth,"locus YGL167C, strain pmr1, stronger effect = lower value",0.954
same,normalized growth,"locus YGL173C, strain kem1, stronger effect = lower value",0.872 (active)
same,normalized growth,"locus YGL227W, strain vid30, stronger effect = lower value",0.949
same,normalized growth,"locus YGL240W, strain doc1, stronger effect = lower value",0.916
same,normalized growth,"locus YGL248W, strain PDE1, stronger effect = lower value",0.766 (active)
same,normalized growth,"locus YGL253W, strain hxk2, stronger effect = lower value",0.871 (active)
same,normalized growth,"locus YGR078C, strain PAC10, stronger effect = lower value",0.513 (active)
same,normalized growth,"locus YGR135W, strain pre9, stronger effect = lower value",0.854 (active)
same,normalized growth,"locus YGR252W, strain gcn5, stronger effect = lower value",0.734 (active)
same,normalized growth,"locus YHR013C, strain ard1, stronger effect = lower value",0.842 (active)
same,normalized growth,"locus YHR027C, strain rpn1, stronger effect = lower value",0.917 (active)
same,normalized growth,"locus YHR030C, strain SLT2, stronger effect = lower value",0.697 (active) and 0.536 (active)
same,normalized growth,"locus YHR079C, strain IRE1 (second series), stronger effect = lower value",0.972
same,normalized growth,"locus YHR079C, strain IRE1, stronger effect = lower value",0.821 (active)
same,normalized growth,"locus YHR094C, strain hxt1, stronger effect = lower value",0.975
same,normalized growth,"locus YHR129C, strain ARP1, stronger effect = lower value",0.613 (active)
same,normalized growth,"locus YHR142W, strain chs7, stronger effect = lower value",0.8 (active)
same,normalized growth,"locus YHR200W, strain rpn10, stronger effect = lower value",0.951
same,normalized growth,"locus YIL066C, strain RNR3, stronger effect = lower value",0.381 (active)
same,normalized growth,"locus YIL073C, strain SPO22, stronger effect = lower value",0.868
same,normalized growth,"locus YIL125W, strain kgd1, stronger effect = lower value",0.928 (active)
same,normalized growth,"locus YIR030C, strain dcg1, stronger effect = lower value",0.907 (active)
same,normalized growth,"locus YJL092W, strain hpr5, stronger effect = lower value",0.961
same,normalized growth,"locus YJL095W, strain BCK1 (second series), stronger effect = lower value",0.777 (active)
same,normalized growth,"locus YJL095W, strain BCK1, stronger effect = lower value",0.363 (active) and 0.62 (active)
same,normalized growth,"locus YJL115W, strain asf1, stronger effect = lower value",0.969
same,normalized growth,"locus YJL129C, strain trk1, stronger effect = lower value",0.776 (active)
same,normalized growth,"locus YJL134W, strain LCB3, stronger effect = lower value",0.966
same,normalized growth,"locus YJL154C, strain vps35, stronger effect = lower value",0.977
same,normalized growth,"locus YJL164C, strain tpk1, stronger effect = lower value",0.838 (active)
same,normalized growth,"locus YJL166W, strain qcr8, stronger effect = lower value",0.748 (active)
same,normalized growth,"locus YJL168C, strain set2, stronger effect = lower value",0.985
same,normalized growth,"locus YJL187C, strain SWE1 (second series), stronger effect = lower value",0.808 (active)
